# Source: PubChem BioAssay
# CF NFkB inh = cystic fibrosis NF-kB activation inhibition; KKLEB NF-kB-GFP reporter, PAF-induced, GFP fluorescence overnight; inhibition, % at 5 µM; hit rate 0.86% among 360,000;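 active = at least 50% inhibition at 5 µM, scaled per plate between neutral and stimulator controls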;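 note: PAF is a Pseudomonas aeruginosa culture filtrate used as stimulus; plate controls were PAF-stimulated DMSO wells for no effect and unstimulated DMSO wells for full effect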
# Peg3 promoter = reduces Peg3 promoter-driven luciferase expression in HeLa; HeLa PEG-Prom luciferase reporter, luminescence, overnight; inhibition, % at 20 µM; hit rate 1.7% among 360,000; AID 588405;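 active = inhibition of at least 50% at 20 µM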
# PPC-1+TRAIL kill = kills PPC-1 cancer cells in the presence of TRAIL; PPC-1 cells + TRAIL, ATPLite viability luminescence; hit rate 0.41% among 220,000; cell killing (% activity), % at 4 µM or 5 µM;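 active = cell killing above 50% in the first pass at 4 µM, then a duplicate retest at 5 µM averaging 50% or more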;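 note: plate controls were cells with TRAIL plus DMSO for no effect and medium-only wells lacking cells for full effect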
# KKLEB tox = CF airway cell cytotoxicity counter-screen. KKLEB CF airway cells viability, ATPlite luminescence, overnight; active compounds read low; cells stimulated with P. aeruginosa culture filtrate. activity change (cytotoxicity), % at 5 µM. hit rate 0.36% among 360,000. AID 602141;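 active = corrected activity change at or below -50% at 5 µM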
# TRAIL sens C8 = caspase-8 TRAIL sensitization. hit rate 1% among 360,000. AID 624354. inhibition (viability loss, TRAIL sensitization), % at 10 µM. NB7+C8 cells + TRAIL, ATPlite viability luminescence;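 active = compounds causing at least 50% loss of cell viability in the single-dose screen, relative to plate controls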
# HIF-2a block = blocks HIF-2a reporter activity. 786-0 RCC cells HIF-2a reporter, luciferase luminescence, overnight. inhibition, % at 18.8 µM. hit rate 0.72% among 360,000. AID 624352;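 active = inhibition of the luminescence signal of 40% or more relative to plate controls, in a single-dose primary screen at 18.75 µM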
# PPC-1 tox = PPC-1 cell cytotoxicity | shares compounds with PPC-1+TRAIL kill | PPC-1 viability, ATPlite luminescence, overnight | cytotoxicity, % at 5 µM | hit rate 50% among 1,200;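 active = reconfirmed compounds whose average cytotoxicity reaches 50% or more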;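 note: 0% = DMSO-treated cells and 100% = wells holding medium but no cells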
# * = called active by the depositor; x = no result shown. This is a sample that favours compounds with a hit; in the whole collection about 3.1% have one here.
SMILES,CF NFkB inh,Peg3 promoter,PPC-1+TRAIL kill,KKLEB tox,TRAIL sens C8,HIF-2a block,PPC-1 tox
Cc1ccc(S(=O)(=O)NC(=O)C2(C)CCN2C(=O)Cc2cccs2)cc1 (configuration not stated),-23,6,x,20,0,7,x
CCN1C(=O)C2(C(C#N)=C(N)Oc3cc(C)oc(=O)c32)c2ccccc21 (configuration not stated),-8,3,-10,0,5,6,2
CO[C@H]1CC[C@@]2(C)[C@@H](CC[C@@H]3[C@@H]2CC[C@@]2(C)[C@H]3C[C@H](C(=O)N[C@@H](CCCN=C(N)N)C(=O)NCC(=O)N[C@@H](CC(=O)O)C(N)=O)O[C@]23CCCO3)C1,-5,-22,x,15,-4,6,x
O=C(N/N=C/c1ccc(N2CCOCC2)cc1)c1ccncc1,-6,6,x,-4,-6,-5,x
CN(C)c1ccc(-c2nc3ccccc3n2C)cc1,-12,20,88*,-49,82*,-55,88*
CCN(CC)c1ccc(N=Cc2cc(Br)ccc2O)cc1,-12,22,-1,16,-6,4,11
COc1ccccc1NC(=O)CSc1nnc(-c2ccc(C)cc2)o1,8,-202,43,-6,48,-76,53*
O=C(Nc1cc(Cl)ccc1N1CCOCC1)c1ccc(=O)[nH]c1,7,-8,x,0,-17,-2,x
c1ccc(Nc2nc(N3CCOCC3)nc(N3CCOCC3)n2)cc1,19,-4,9,-14,8,27,x
CC(C)c1ccc(NC(=O)C2(C)Cc3c(-c4ccccc4)ccnc3O2)cc1 (configuration not stated),-32,22,x,3,-12,15,x
Cc1ccc2sc(-c3ccc(NC(=O)/C=C\C(=O)O)cc3)nc2c1,-22,-299,44,-15,39,-234,44
CC(C)c1ccc(NC(=O)c2csnn2)cc1,-11,-162,41,-1,49,-224,40
COc1ccccc1NS(=O)(=O)c1cccc(NC(=O)CCNC(=O)c2ccccc2OC)c1,6,9,x,-2,5,7,x
Cc1ccccc1-c1nnc(-c2ccccc2C)o1,-9,-208,16,-2,7,-249,x
COc1ccccc1Nc1nc(-c2ccccc2)nc2ccccc12,-19,16,13,-2,0,-1,x
CC1C=CC(C)C(C(=O)c2ccccc2)C1C(=O)c1ccccc1 (configuration not stated),-5,15,x,-3,6,14,x
Cc1ccc(C(=O)c2coc3c2C(=O)C(=O)c2ccccc2-3)cc1,7,-38,-8,13,-5,-131,x
CC(=O)OC1CCC2C3CCC4OC(=O)CCC4C3CCC12C (configuration not stated),-23,4,x,12,0,-10,x
Cc1cc(NC(=O)CCN2C(=O)/C(=C/c3ccccc3Cl)SC2=S)no1,14,9,9,-15,3,0,x
COc1ccc2nc(N=Nc3ccc(N(C)C)cc3)sc2c1,7,25,90*,-74*,94*,-138,90*
COc1ccc2cc3cc(C(=O)N4CCN(C5CCCCC5)CC4)oc3nc2c1,-7,-14,x,4,12,-11,x
Clc1ccc2nc(-c3ccc4c(c3)OCO4)cn2c1,-21,29,80*,-44,79*,-26,74*
Nc1ccc(-c2nc3ccc(N)cc3o2)cc1,-5,-210,44,-21,68*,-65,45
O=C(COc1ccc(CO)cc1Cl)Nc1ccc(F)cc1,-7,-113,45,-7,54*,-76,46
O=C(COc1ccc(S(=O)(=O)NC2CCCCC2)cc1)NCC1CCCO1 (configuration not stated),4,4,9,-2,-8,7,2
SMILES,CF NFkB inh,Peg3 promoter,PPC-1+TRAIL kill,KKLEB tox,TRAIL sens C8,HIF-2a block,PPC-1 tox
O=C(COc1ccc(F)c(Cl)c1)Nc1ccc(N2CCOCC2)cc1,16,0,x,-5,-3,-18,x
C(=C\c1nc2ccccc2[nH]1)/c1ccccc1,5,-91,88*,16,86*,-6,88*
C=CCNCc1cccn1-c1sc2c(c1C#N)CCCC2,7,5,-3,-15,12,19,8
Cn1nc(C2CC2)cc1NC(=O)C1(C)CCN1C(=O)CCc1ccccc1 (configuration not stated),24,4,x,-9,10,4,x
CCOC(=O)N1CCC(n2c(=S)[nH]c3ccccc3c2=O)CC1,-3,-4,-5,-1,-3,20,-18
CCCC(=O)OCCNc1cc(SCc2ccco2)c2nonc2c1[N+](=O)[O-],8,-6,4,0,-3,7,x
COc1ccc(N/C=C2\CCOC2=O)cc1,-2,-1,-9,2,-1,-5,x
COc1cccc(-c2nnc(Nc3nc4c(F)cccc4s3)o2)c1,0,-155,44,-14,71*,-241,48
CC1C/C(=C/c2cccn2C)C(=O)/C(=C/c2cccn2C)C1 (configuration not stated),-53,-18,14,6,-12,-49,x
CC(/C=N/n1c(-c2cccnc2)n[nH]c1=S)=C\c1ccccc1,12,8,9,14,-7,-7,x
COc1ccc(/C=C/C(=O)C(C(N)=O)=C2SCCS2)cc1,6,-86,12,9,24,-93,x
Cc1nc(Nc2ccccc2)c2oc3ccc(Cl)cc3c2n1,-8,-86,x,-5,13,-130,x
CCn1c(-c2cc(-c3ccc(OC(C)C)cc3)nc3ccccc23)n[nH]c1=S,13,-194,41,-39,56*,-204,34
O=C(Nc1ccccn1)c1ccc2ccccc2n1,-22,-221,38,-6,55*,-149,52*
COc1ccc(NC(=O)c2nc3ccccc3s2)cc1,-14,-86,36,-8,46,-56,39
Cc1ccc(C)c(NS(=O)(=O)c2cc(C(N)=O)ccc2C)c1,-4,10,16,-1,2,6,-1
C=CCNc1nc(NCCOc2ccccc2Cl)c2sc(-c3ccccc3)cc2n1,-2,-17,x,6,15,-61,x
CCn1c(-c2ccc(N(C)C)cc2)nc2ccccc21,0,-229,60*,11,65*,-207,60*
NC(=O)C1CN(C(=O)c2nn(Cc3ccccc3)c(=O)c3ccccc23)c2ccccc2O1 (configuration not stated),15,17,x,-22,13,8,x
COc1cc([C@H]2Oc3cc([C@H]4Oc5cc(O)cc(O)c5C(=O)[C@@H]4O)ccc3O[C@@H]2CO)ccc1O,20,-7,x,-1,2,1,x
CC(=O)Oc1ccc(/C=C2/CCc3ccccc3C2=O)cc1,5,-171,38,-11,76*,-281,44
COc1ccc(Cc2c(-c3ccc(F)cc3)nc3cc(C)c(Br)c(C)n23)c(C)c1,x,x,x,x,27,-2,x
